Measured values from PubChem BioAssay AID1159580 (chemical genetic matrix, 2015).
The campaign covered roughly 5,500 compounds. About 2,000 (36%) were called active. About 18% were inconclusive and are not listed. No stated cut-off is given here; in the data, active means normalized growth mostly below about 0.91 (no sharp cut-off); inconclusive means no clear call, values can overlap the other calls; inactive means mostly above about 0.92. The list shows a part of the results.

Assay: chemical genetic growth profiling, strain panel (AID 1159580);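 further: tested at 20 µM; growth read once vehicle control cultures reached saturation at 30 °C; 1 = growth at the plate median or of vehicle wells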
Details: growth OD

Measured: normalized growth

CO[C@@]12[C@@H]3NC3CN1C1=C(C(=O)C(N)=C(C)C1=O)[C@@H]2COC(N)=O (some centres not stated)
inactive: S. cerevisiae deletion strains, locus YJR075W, strain HOC1, stronger effect = lower value 0.995 | S. cerevisiae deletion strains, locus YKL009W, strain mrt4, stronger effect = lower value 0.964 | S. cerevisiae deletion strains, locus YKL068W, stronger effect = lower value 0.984 | S. cerevisiae deletion strains, locus YKL085W, strain MDH1 (second series), stronger effect = lower value 0.983 | S. cerevisiae deletion strains, locus YKL085W, strain MDH1, stronger effect = lower value 0.983 | S. cerevisiae deletion strains, locus YKL160W, strain elf1, stronger effect = lower value 0.974 | S. cerevisiae deletion strains, locus YKL190W, strain CNB1, stronger effect = lower value 1 | S. cerevisiae deletion strains, locus YKR001C, strain vps1, stronger effect = lower value 0.982 | S. cerevisiae deletion strains, locus YKR026C, strain gcn3, stronger effect = lower value 0.964 | S. cerevisiae deletion strains, locus YKR091W, strain srl3, stronger effect = lower value 0.959 | S. cerevisiae deletion strains, locus YLL001W, strain dnm1, stronger effect = lower value 0.929 | S. cerevisiae deletion strains, locus YLL026W, stronger effect = lower value 0.977 | S. cerevisiae deletion strains, locus YLL041C, strain sdh2, stronger effect = lower value 0.977 | S. cerevisiae deletion strains, locus YLR027C, strain aat2, stronger effect = lower value 0.953 | S. cerevisiae deletion strains, locus YLR039C, strain RIC1, stronger effect = lower value 1.01 | S. cerevisiae deletion strains, locus YLR058C, strain SHM2, stronger effect = lower value 0.999 | S. cerevisiae deletion strains, locus YLR102C, strain apc9, stronger effect = lower value 0.986 | S. cerevisiae deletion strains, locus YLR113W, strain HOG1, stronger effect = lower value 0.973 | S. cerevisiae deletion strains, locus YLR221C, strain rsa3, stronger effect = lower value 1.01 | S. cerevisiae deletion strains, locus YLR258W, strain gsy2, stronger effect = lower value 0.992 | S. cerevisiae deletion strains, locus YLR262C, strain YPT6 (second series), stronger effect = lower value 0.938 | S. cerevisiae deletion strains, locus YLR262C, strain YPT6, stronger effect = lower value 0.947 | S. cerevisiae deletion strains, locus YLR268W, strain sec22, stronger effect = lower value 1.01 | S. cerevisiae deletion strains, locus YLR320W, strain mms22, stronger effect = lower value 1.01 | S. cerevisiae deletion strains, locus YLR330W, strain CHS5, stronger effect = lower value 0.987 | S. cerevisiae deletion strains, locus YLR342W, strain FKS1 (second series), stronger effect = lower value 1 | S. cerevisiae deletion strains, locus YLR342W, strain FKS1, stronger effect = lower value 0.952 | S. cerevisiae deletion strains, locus YLR357W, strain rsc2, stronger effect = lower value 0.961 | S. cerevisiae deletion strains, locus YLR370C, strain arc18, stronger effect = lower value 0.96 | S. cerevisiae deletion strains, locus YLR371W, strain rom2, stronger effect = lower value 0.961 | S. cerevisiae deletion strains, locus YLR384C, strain iki3, stronger effect = lower value 0.953 | S. cerevisiae deletion strains, locus YLR418C, strain cdc73, stronger effect = lower value 1.05 | S. cerevisiae deletion strains, locus YML016C, strain PPZ1, stronger effect = lower value 1 | S. cerevisiae deletion strains, locus YML032C, strain rad52, stronger effect = lower value 0.96 | S. cerevisiae deletion strains, locus YML120C, strain ndi1, stronger effect = lower value 0.94 | S. cerevisiae deletion strains, locus YML124C, strain tub3, stronger effect = lower value 0.979 | S. cerevisiae deletion strains, locus YMR058W, strain fet3, stronger effect = lower value 0.942 | S. cerevisiae deletion strains, locus YMR078C, strain ctf18, stronger effect = lower value 0.975 | S. cerevisiae deletion strains, locus YMR125W, strain sto1, stronger effect = lower value 0.982 | S. cerevisiae deletion strains, locus YMR129W, stronger effect = lower value 0.975 | S. cerevisiae deletion strains, locus YMR205C, strain PFK2, stronger effect = lower value 0.996 | S. cerevisiae deletion strains, locus YMR223W, strain ubp8, stronger effect = lower value 0.977 | S. cerevisiae deletion strains, locus YMR231W, strain pep5, stronger effect = lower value 0.949 | S. cerevisiae deletion strains, locus YMR263W, strain SAP30, stronger effect = lower value 1.01 | S. cerevisiae deletion strains, locus YMR307W, strain GAS1, stronger effect = lower value 1.02 | S. cerevisiae deletion strains, locus YNL067W, strain RPL9B, stronger effect = lower value 1.02 | S. cerevisiae deletion strains, locus YNL071W, strain lat1, stronger effect = lower value 0.971 | S. cerevisiae deletion strains, locus YNL128W, strain TEP1, stronger effect = lower value 1 | S. cerevisiae deletion strains, locus YNL153C, strain GIM3, stronger effect = lower value 1.03 | S. cerevisiae deletion strains, locus YNL183C, strain NPR1, stronger effect = lower value 0.94 | S. cerevisiae deletion strains, locus YNL209W, strain ssb2, stronger effect = lower value 0.972 | S. cerevisiae deletion strains, locus YNL233W, strain BNI4, stronger effect = lower value 1.05 | S. cerevisiae deletion strains, locus YNL248C, strain rpa49, stronger effect = lower value 0.99 | S. cerevisiae deletion strains, locus YNL250W, strain rad50, stronger effect = lower value 0.975 | S. cerevisiae deletion strains, locus YNL271C, strain bni1, stronger effect = lower value 0.979 | S. cerevisiae deletion strains, locus YNL298W, strain CLA4, stronger effect = lower value 0.978 | S. cerevisiae deletion strains, locus YNL307C, strain MCK1, stronger effect = lower value 0.979 | S. cerevisiae deletion strains, locus YNL322C, strain KRE1 (second series), stronger effect = lower value 0.945 | S. cerevisiae deletion strains, locus YNL322C, strain KRE1, stronger effect = lower value 0.997 | S. cerevisiae deletion strains, locus YNR049C, strain mso1, stronger effect = lower value 0.978 | S. cerevisiae deletion strains, locus YNR052C, strain pop2, stronger effect = lower value 0.96 | S. cerevisiae deletion strains, locus YOL006C, strain TOP1, stronger effect = lower value 1.04 | S. cerevisiae deletion strains, locus YOL012C, strain htz1 0.963 | S. cerevisiae deletion strains, locus YOL147C, strain pex11, stronger effect = lower value 0.984 | S. cerevisiae deletion strains, locus YOR001W, strain rrp6, stronger effect = lower value 0.946 | S. cerevisiae deletion strains, locus YOR061W, strain CKA2, stronger effect = lower value 1.01 | S. cerevisiae deletion strains, locus YOR069W, strain VPS5, stronger effect = lower value 1 | S. cerevisiae deletion strains, locus YOR070C, strain gyp1, stronger effect = lower value 0.993 | S. cerevisiae deletion strains, locus YOR080W, strain dia2, stronger effect = lower value 0.968 | S. cerevisiae deletion strains, locus YOR083W, strain WHI5, stronger effect = lower value 0.94 | S. cerevisiae deletion strains, locus YOR106W, strain vam3, stronger effect = lower value 0.929 | S. cerevisiae deletion strains, locus YOR136W, strain idh2, stronger effect = lower value 0.981 | S. cerevisiae deletion strains, locus YOR144C, strain elg1, stronger effect = lower value 0.985 | S. cerevisiae deletion strains, locus YOR184W, strain ser1, stronger effect = lower value 0.948 | S. cerevisiae deletion strains, locus YOR231W, strain MKK1, stronger effect = lower value 0.982 | S. cerevisiae deletion strains, locus YOR265W, strain rbl2, stronger effect = lower value 0.963 | S. cerevisiae deletion strains, locus YOR270C, strain vph1, stronger effect = lower value 1 | S. cerevisiae deletion strains, locus YOR290C, strain snf2, stronger effect = lower value 0.998 | S. cerevisiae deletion strains, locus YOR316C, strain cot1, stronger effect = lower value 0.994 | S. cerevisiae deletion strains, locus YPL051W, strain arl3, stronger effect = lower value 0.985 | S. cerevisiae deletion strains, locus YPL055C, strain LGE1, stronger effect = lower value 1.02 | S. cerevisiae deletion strains, locus YPL078C, strain atp4, stronger effect = lower value 0.921 | S. cerevisiae deletion strains, locus YPL106C, strain sse1, stronger effect = lower value 0.951 | S. cerevisiae deletion strains, locus YPL240C, strain hsp82, stronger effect = lower value 0.979 | S. cerevisiae deletion strains, locus YPL241C, strain CIN2, stronger effect = lower value 0.998 | S. cerevisiae deletion strains, locus YPL256C, strain CLN2, stronger effect = lower value 0.971 | S. cerevisiae deletion strains, locus YPR119W, strain clb2, stronger effect = lower value 0.995 | S. cerevisiae deletion strains, locus YPR141C, strain kar3, stronger effect = lower value 0.983 | S. cerevisiae deletion strains, locus YPR163C, strain tif3, stronger effect = lower value 0.966 | S. cerevisiae deletion strains, locus YPR167C, strain met16, stronger effect = lower value 0.987 | S. cerevisiae deletion strains, strain wtn01, stronger effect = lower value 1.02 | S. cerevisiae strains, strain wild type, stronger effect = lower value 0.997
